Measurements taken from the supplement of paper PMC12645437, “Orthogonal IMiD-Degron Pairs Induce Selective Protein Degradation in Cells” (ACS Chemical Biology, 2025).
Whole data set: some 8,300 sequences, median “log2 fold change of degron read counts, EGFP-low vs EGFP+ sorted cells (limma voom), compound-induced degradation” near -1.1, cut for the highest 2% near 3.2. The sample holds the highest values, similar sequences and a random draw of the others, so the mix is not that of the screen.

Molecular target: T1, CRBN, Q96SW2
T1 chain: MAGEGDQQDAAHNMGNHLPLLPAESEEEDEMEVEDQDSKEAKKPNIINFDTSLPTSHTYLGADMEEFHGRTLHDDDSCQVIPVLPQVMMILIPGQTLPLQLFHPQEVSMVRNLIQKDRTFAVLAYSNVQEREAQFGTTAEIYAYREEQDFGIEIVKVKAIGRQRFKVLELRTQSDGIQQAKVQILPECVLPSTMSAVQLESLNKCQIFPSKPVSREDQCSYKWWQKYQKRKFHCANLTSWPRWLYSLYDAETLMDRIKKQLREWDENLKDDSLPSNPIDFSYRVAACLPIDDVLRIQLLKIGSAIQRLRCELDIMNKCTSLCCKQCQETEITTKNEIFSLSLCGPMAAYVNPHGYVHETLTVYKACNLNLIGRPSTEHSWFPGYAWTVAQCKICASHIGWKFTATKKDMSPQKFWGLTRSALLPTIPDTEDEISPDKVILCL
Assay: log2 fold change of degron read counts, EGFP-low vs EGFP+ sorted cells (limma voom), compound-induced degradation; higher = more compound-induced degradation of the degron-EGFP fusion; degrons are variants of IKZF1/3 zinc finger 2; compound dose not given here
Settings: Jurkat, 18 h
Experimental: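 Pooled library of 8380 IKZF3 ZF2 degron mutants (positions 146-167 varied within the IKZF3 130-189 degron; only the varied core is printed, flanks not printed) fused to EGFP with IRES-mCherry, lentivirally expressed in Jurkat cells. mCherry+ cells were treated with one IMiD compound for 18 h (dose not stated) and FACS-sorted into EGFP-low and EGFP+ populations. Degron sequences were counted by NGS, and log2FC (EGFP-low vs EGFP+) was estimated by limma voom over 3 biological replicates.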

[1] = compound: compound 19 (5-tert-butyl-thalidomide)
[2] = compound: compound 22 (5-morpholino-thalidomide)
[3] = compound: compound 33 (diphenyl IMiD analogue)
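Note: pooled lentiviral library of zinc finger degron-EGFP fusions in mCherry-positive Jurkat cells, FACS-sorted after compound exposure, with degron abundance counted by next-generation sequencing.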

Sequence | log2 fold change of degron read counts [1] | log2 fold change of degron read counts [2] | log2 fold change of degron read counts [3] | log2 fold change of degron read counts (compound: thalidomide)
FYCNICGAFFTQKGNLLRHIKL [46F_47Y_49N_50I_52G_53A_54F_55F_67L_, Q9UKT9] | 1.22 | 1.41 | 0.651 | -0.835
FYCEQCGAEFTQKGNLLRHIKL [46F_47Y_49E_50Q_52G_53A_54E_55F_67L_, Q9UKT9] | -0.252 | -0.709 | -0.311 | -2.41
FHCPQCGACFTQKGNLLRHIKL [46F_47H_49P_50Q_52G_53A_54C_55F_67L_, Q9UKT9] | -0.735 | -0.785 | 0.174 | -1.82
FKCPVCGAAFTQKGNLLRHIKL [46F_47K_49P_50V_52G_53A_54A_55F_67L_, Q9UKT9] | 1.7 | -0.2 | -1.11 | 0.798
FECEICGHPFTQKGNLLRHIKL [46F_47E_49E_50I_52G_53H_54P_55F_67L_, Q9UKT9] | -2.97 | -3.81 | -1.95 | -1.68
FWCPICGHKFTQKGNLLRHIKL [46F_47W_49P_50I_52G_53H_54K_55F_67L_, Q9UKT9] | -0.246 | -0.231 | -0.673 | -0.717
FFCPICGRWFTQKGNLLRHIKL [46F_47F_49P_50I_52G_53R_54W_55F_67L_, Q9UKT9] | 1.04 | 1 | -0.146 | -0.692
FVCEICGHPFTQKGNLLRHIKL [46F_47V_49E_50I_52G_53H_54P_55F_67L_, Q9UKT9] | -1.95 | -1.66 | -1.45 | -0.105
FFCEICGACFTQKGNLLRHIKL [46F_47F_49E_50I_52G_53A_54C_55F_67L_, Q9UKT9] | 3.78 | 3.84 | 2.33 | 1.61
FICEICGACFTQKGNLLRHIKL [46F_47I_49E_50I_52G_53A_54C_55F_67L_, Q9UKT9] | -0.122 | 2.02 | 2.45 | 2.64
FHCEICGACFTQKGNLLRHIKL [46F_47H_49E_50I_52G_53A_54C_55F_67L_, Q9UKT9] | 2.97 | 2.54 | 1.42 | 0.134
FLCEICGACFTQKGNLLRHIKL [46F_47L_49E_50I_52G_53A_54C_55F_67L_, Q9UKT9] | 1.19 | -0.209 | 1.6 | 1.57
FNCEICGACFTQKGNLLRHIKL [46F_47N_49E_50I_52G_53A_54C_55F_67L_, Q9UKT9] | 2.72 | 0.812 | 0.513 | 0.0996
FACEICGACFTQKGNLLRHIKL [46F_47A_49E_50I_52G_53A_54C_55F_67L_, Q9UKT9] | 3.71 | 2.6 | 1.54 | 0.745
FWCEICGACFTQKGNLLRHIKL [46F_47W_49E_50I_52G_53A_54C_55F_67L_, Q9UKT9] | 3.85 | 3.79 | 2.77 | 1.16
FECNQCGHIFTQKGNLLRHIKL [46F_47E_49N_50Q_52G_53H_54I_55F_67L_, Q9UKT9] | -3.19 | -3.02 | -3.5 | -3.26

Sequence | log2 fold change of degron read counts [1] | log2 fold change of degron read counts [2] | log2 fold change of degron read counts [3] | log2 fold change of degron read counts (compound: thalidomide)
FVCEICGRMFTQKGNLLRHIKL [46F_47V_49E_50I_52G_53R_54M_55F_67L_, Q9UKT9] | -2.37 | -1.56 | -0.324 | -0.297
FHCEICGHNFTQKGNLLRHIKL [46F_47H_49E_50I_52G_53H_54N_55F_67L_, Q9UKT9] | -2.97 | -3.92 | -2.88 | -3.29
FECNICGAHFTQKGNLLRHIKL [46F_47E_49N_50I_52G_53A_54H_55F_67L_, Q9UKT9] | -1.95 | -2.29 | 0.157 | 0.612
FYCEICGAQFTQKGNLLRHIKL [46F_47Y_49E_50I_52G_53A_54Q_55F_67L_, Q9UKT9] | 3.6 | 3.55 | 3.13 | 2.12
FDCEICGAQFTQKGNLLRHIKL [46F_47D_49E_50I_52G_53A_54Q_55F_67L_, Q9UKT9] | 2.04 | 0.951 | -0.0023 | 1.29
FWCEICGAQFTQKGNLLRHIKL [46F_47W_49E_50I_52G_53A_54Q_55F_67L_, Q9UKT9] | 3.54 | 3.93 | 2.7 | 2.04
FTCEICGAQFTQKGNLLRHIKL [46F_47T_49E_50I_52G_53A_54Q_55F_67L_, Q9UKT9] | 0.557 | 1.85 | 2.25 | 2.92
FECEICGAQFTQKGNLLRHIKL [46F_47E_49E_50I_52G_53A_54Q_55F_67L_, Q9UKT9] | -0.353 | -0.866 | 1.45 | 2.5
FICEICGAQFTQKGNLLRHIKL [46F_47I_49E_50I_52G_53A_54Q_55F_67L_, Q9UKT9] | 0.506 | 2.86 | 3.06 | 3.16
FMCEICGAQFTQKGNLLRHIKL [46F_47M_49E_50I_52G_53A_54Q_55F_67L_, Q9UKT9] | 0.486 | 0.824 | 2.7 | 1.97
FHCEICGAQFTQKGNLLRHIKL [46F_47H_49E_50I_52G_53A_54Q_55F_67L_, Q9UKT9] | 2.66 | 2.64 | 2 | 0.968
FQCEICGAQFTQKGNLLRHIKL [46F_47Q_49E_50I_52G_53A_54Q_55F_67L_, Q9UKT9] | 0.962 | 2.24 | 2.41 | 3.56
FRCEICGAQFTQKGNLLRHIKL [46F_47R_49E_50I_52G_53A_54Q_55F_67L_, Q9UKT9] | 0.162 | 0.149 | 1.38 | 1.94
FFCEICGAQFTQKGNLLRHIKL [46F_47F_49E_50I_52G_53A_54Q_55F_67L_, Q9UKT9] | 3.67 | 3.67 | 2.56 | 1.93
FLCEICGAQFTQKGNLLRHIKL [46F_47L_49E_50I_52G_53A_54Q_55F_67L_, Q9UKT9] | 1.29 | -0.49 | 1.79 | 2.07
